Source: PubChem BioAssay
TIM10 inh = growth inhibitors of isogenic TIM10 control yeast, primary screen, counter-screen for tim10-1 yeast inhibitor project, luminescence, uHTS. S. cerevisiae TIM10 strain growth, BacTiter-Glo luminescence, 24 h. inhibition, % at 10 µM. actives 1.4% (n = 330,000);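 active = inhibition of 40% or more at the single tested concentration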;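 note: wild-type TIM10 isogenic control strain grown at permissive 25 °C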
SKKanGAS inh = S. pyogenes SKKanGAS growth inhibitors in kanamycin, primary screen, streptokinase expression inhibitor project, SKKanGAS strain, BacTiter-Glo luminescence; 6 h; inhibition, % at 7.5 µM; actives 1.3% (n = 300,000);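 active = mean replicate score, as percent of positive control median, at least 50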;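 note: strain carries kanamycin resistance gene driven by streptokinase promoter and grows in 40 µg/ml kanamycin; loss of luminescence reflects streptokinase promoter inhibition or plain growth inhibition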
EBI2 antag = EBI2 receptor antagonists, beta-arrestin recruitment, primary screen, cell-based, luminescence, 7a,25-OHC stimulation, uHTS | G-protein coupled receptor 183 (Homo sapiens), P32249 | 7a,25-OHC stimulated | inhibition, % at 5 µM | actives 0.81% (n = 360,000); in the data active = inhibition above about 38%;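 note: enzyme fragment complementation signal reports receptor beta-arrestin coupling in cells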
Target sequence (P32249 whole entry, looked up, the tested form may be a part): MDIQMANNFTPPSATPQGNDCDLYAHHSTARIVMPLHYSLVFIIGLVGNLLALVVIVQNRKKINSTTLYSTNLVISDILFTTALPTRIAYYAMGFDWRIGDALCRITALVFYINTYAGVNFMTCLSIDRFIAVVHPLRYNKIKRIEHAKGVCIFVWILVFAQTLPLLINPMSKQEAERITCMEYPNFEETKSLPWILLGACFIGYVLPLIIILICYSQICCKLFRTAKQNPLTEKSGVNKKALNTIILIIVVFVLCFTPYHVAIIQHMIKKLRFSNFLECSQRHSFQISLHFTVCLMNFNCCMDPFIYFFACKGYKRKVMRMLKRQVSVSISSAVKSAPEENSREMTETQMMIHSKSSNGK
tim23-1 inh = growth inhibitors of tim23-1 mutant yeast, primary screen, luminescence, uHTS | S. cerevisiae tim23-1 growth, BacTiter-Glo luminescence, 24 h | actives 1.3% (n = 330,000) | inhibition, % at 20 µM;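 active = growth inhibition of the mutant yeast at or above 50%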;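 note: temperature-sensitive mutant grown at 25 °C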
PfHsp90 set2 = growth inhibition of PfHsp90-expressing yeast, primary screen, antimalarial PfHsp90 inhibitor project, S. cerevisiae, BacTiter-Glo luminescence, single point, set 2; BacTiter-Glo ATP, 48 h; yeast lacking PDR1 and PDR3 efflux regulators; inhibition, % at 9.4 µM; actives 0.32% (n = 310,000);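 active = every replicate shows inhibition above about 80%, whatever the replicate mean, limit read from the data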
tim10-1 inh = growth inhibitors of tim10-1 mutant yeast, primary screen, luminescence, uHTS | actives 2.2% (n = 330,000) | inhibition, % at 20 µM | AID 463190, 2010 | S. cerevisiae tim10-1 ts strain growth, BacTiter-Glo, 24 h;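 active = inhibition of at least 40%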;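 note: mutant grown at 25 °C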
A number is an active result; – = inactive; · = not tested or not shown. Compounds with a hit are over-represented: about 4.7% of the library has one in this group of screens.

SMILES	TIM10 inh	SKKanGAS inh	EBI2 antag	tim23-1 inh	PfHsp90 set2	tim10-1 inh
Cc1nn(-c2ccc(Cl)cc2)c(Cl)c1/C=N/NC(=O)c1ccc(NS(=O)(=O)c2cccs2)cc1	–	63	–	–	–	–
COc1ccc(N2C(=O)CC(N3CCCCC3)C2=O)cc1 (stereo not drawn)	–	–	–	–	–	–
Cc1ccc(Nc2nc3ccccc3[nH]2)nc1	–	66	–	–	·	–
O=C(Nc1nc2c(F)cc(F)cc2s1)c1ccccn1	–	72	63	–	–	–
CCOc1ccc(OCc2ccc(C(=O)N3CCOCC3)cc2)cc1	–	–	–	–	–	–
COc1ccc(CN(C)C(=O)CSc2nnc(C3CC3)n2C2CC2)cc1	–	·	–	–	·	–
Fc1ccc(C2=Nn3c(nnc3-c3n[nH]c4c3CCC4)SC2)cc1	–	–	–	–	–	–
Cc1ccc(S(=O)(=O)Nc2ccc3nc(-c4cccn4C)[nH]c3c2)cc1	–	–	–	–	–	–
C/C(=N\NC(=O)CSc1nc(C)[nH]c1[N+](=O)[O-])c1ccc(F)cc1	–	56.1	–	–	–	–
COc1ccc2oc(C(=O)N(C)Cc3ccc(OC(F)F)cc3)c(C)c2c1	–	–	–	–	–	–
COc1ccc(Cc2[nH]n3c(=O)cc(C(C)C)nc3c2-c2ccccc2)cc1	–	91	–	–	–	–
Cc1ccc(C)c(CN2CCCN(Cc3cc(C)ccc3C)S2(=O)=O)c1	–	72	–	–	–	–
CN(C)c1nc(SCC(=O)Nc2ccccc2)nc(N2CCOCC2)n1	–	–	–	–	–	–
Cc1cc2nnc(SCc3ccc4c(c3)OCO4)n2c2ccccc12	·	·	–	·	–	·
CCC(C)[C@H]1CNC(=S)N1CCc1cccc2ccccc12 (stereo partly drawn)	–	–	46	–	·	–
Cc1ccc(-n2c(O)c(C=Nc3ccccc3-c3n[nH]c(=S)[nH]c3=O)c3ccccc3c2=O)c(C)c1	–	72.6	–	–	–	–
COc1ccc(CNc2nc3nc(C)c(Cl)c(C)n3n2)cc1	–	–	–	–	–	–
COc1cc(C(=O)NNC(=S)NCc2ccco2)cc(OC)c1OC	–	–	–	–	–	–
CC(=O)O[C@H]1C[C@@]2(C)[C@@H](C[C@@H](O)[C@H]3[C@@]4(C)CC[C@@H](O)[C@@H](C)[C@@H]4CC[C@@]32C)/C1=C(\CCC=C(C)C)C(=O)O	–	109.2	–	–	–	–
O=C1Nc2ccc(Br)cc2/C1=C/C(=O)c1ccccc1	·	·	78.8	·	106.2	·
Cc1nc([N+](=O)[O-])c(Br)n1Cc1ccc(Cl)c(Cl)c1	·	–	50	·	–	·
C=CC1=C(C(=O)O)N2C(=O)[C@@H](NC(=O)/C(=N\O)c3csc(N)n3)[C@H]2SC1 (stereo in doubt)	–	107	–	–	–	–
COc1ccc(C(=O)c2sc3nc(C)cc(-c4cccs4)c3c2N)cc1OC	·	–	55	·	–	·
CC(Oc1ccccc1)C(=O)N1CCC2(CC1)Oc1ccc(F)cc1C(=O)C21CC(c2cccnc2)=NO1 (stereo not drawn)	–	–	42	–	–	–
Cc1[nH]n(C2=NCCS2)c(=O)c1N=Nc1cccc(C(F)(F)F)c1	–	82.7	–	–	–	–
O=C(COC(=O)/C=C/c1ccc(S(=O)(=O)N2CCc3ccccc32)cc1)NC1CCS(=O)(=O)C1 (stereo not drawn)	–	–	–	–	–	–
CCCCCOc1ccc(C2C(C(=O)c3ccc(C)o3)=C(O)C(=O)N2c2cc(C)on2)cc1 (stereo not drawn)	–	81.4	–	–	–	–
Cc1oc2c(C)c(O)ccc2c(=O)c1-c1cnn(-c2ccccc2)c1	–	–	–	–	–	–
Nc1[nH]n2c(=O)cc(-c3ccccc3)nc2c1N=Nc1ccccc1	–	104	–	–	·	–
O=C(Nc1nnc(-c2ccccc2Cl)o1)c1nc2ccccc2s1	–	95	–	–	–	–
